Most compounds without a hit are left out; they make up all but 19% or so of the library.
IL1B secr inh: inflammasome signaling inhibition, IL-1 beta readout; THP-1 LPS/ATP IL-1B secretion, AlphaLISA, 16 h; hits give low values; activity change, % at 57.5 µM; hit rate 4.7% among 360,000; AID 743279; in the data active = activity change below about -50%; inconclusive = mostly about -30% to -49%; note: % is set by controls: 0 for no effect and ±100 for the full control effect
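THP-1 cells pretreated 1 hr with compounds (up to 57.5 uM final), then stimulated with LPS (250 ng/mL final) plus ATP (1.25 mM final); secreted IL-1B measured by AlphaLISA after 16 hr, decreased signal indicating inhibition.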
TGFb SMAD3 inh: TGF-b pathway inhibition; Potency, µM (titrated, usually from 46.1 µM), for inactives: at the highest dose activity, negative = inhibition, actives largely listed as inhibitors; AID 588855; HepG2 CAGA-GFP TGF-b/SMAD3 reporter, GFP fluorescence, 18 h; TGF-beta stimulated, 500 pg/mL final; hit rate 1.2% among 410,000; note: potency is the fitted concentration of half-maximal effect; % is set by controls: 0 for no effect and ±100 for the full control effect; nearly all actives have a fitted effect of over 65% in size
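Using HEPG2 CAGA-GFP reporter cells at 1000 cells/well, we pinned test compounds, stimulated with recombinant TGF-beta (500 pg/mL final) and measured total well GFP after 18 h.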
TDP1 cell noCPT: qHTS for Inhibitors of human tyrosyl-DNA phosphodiesterase 1 (TDP1): qHTS in cells in absence of CPT; hit rate 15% among 420,000; DT40 Tdp1-/- hTDP1 cells, no CPT, ATP luminescence, 48 h; Potency, µM (highest dose often 46.2 µM), inactives show at the highest dose activity change, negative = growth inhibition, usual class: inhibitors; AID 686978, 2013; note: potency is the fitted concentration of half-maximal effect; % is set by controls: 0 for no effect and ±100 for the full control effect; nearly all actives have a fitted effect of over 55% in size
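DT40 Tdp1-/-;hTDP1 cells, no CPT (DMSO vehicle only), 400 cells/well; compounds pin-transferred; ≥48 hr, 37 °C; CellTiter-Glo 30 min RT dark, luminescence read.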
TDP1 cell CPT: DT40-hTDP1 cell growth loss with CPT. hit rate 12% among 420,000. chicken DT40 Tdp1-/-;hTDP1 cells + 20 nM CPT, ATP luminescence, 48 h. Potency, µM (titrated, usually from 46.2 µM), without a hit: at the top dose activity change, negative = growth inhibition, most hits filed as inhibitors; note: potency is the fitted concentration of half-maximal effect; % is set by controls: 0 for no effect and ±100 for the full control effect; nearly all actives have a fitted effect of over 55% in size
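Chicken DT40 Tdp1-/- cells stably complemented with human TDP1 were seeded at 400 cells/well in medium containing 20 nM camptothecin, exposed to pin-transferred compounds, and grown at 37 °C for at least 48 hr. Viability was read as ATP luminescence.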
HepG2 tox: HepG2 cytotoxicity, counter-screen for TGF-b inhibitors; Potency, µM (doses to about 46.1 µM), for inactives: top-dose activity change, negative = cytotoxicity, most hits filed as cytotoxic; HepG2 CAGA-GFP viability, ATP luminescence, 18 h; AID 588856; hit rate 0.76% among 410,000; note: potency is the fitted concentration of half-maximal effect
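HepG2 CAGA-GFP cells (1000/well, DMEM with 1% FBS) received compound, then TGF-beta at 500 pg/mL final, and were incubated 18 hours at 37 degrees C. Viability was read by CellTiter-Glo luminescence. Media-only wells were set as complete cell-killing and DMSO as no toxicity.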
TDP1 block: TDP1 (human) enzyme inhibition. Q9NUW8. recombinant TDP1, AlphaScreen DNA substrate cleavage. hit rate 0.28% among 350,000. Potency, µM (series often up to 130 µM), inactives show top-dose activity change, negative = inhibition, most hits filed as inhibitors; note: potency is the fitted concentration of half-maximal effect; % is set by controls: 0 for no effect and ±100 for the full control effect; nearly all actives have a fitted effect of over 40% in size
Target sequence (Q9NUW8 whole entry, looked up): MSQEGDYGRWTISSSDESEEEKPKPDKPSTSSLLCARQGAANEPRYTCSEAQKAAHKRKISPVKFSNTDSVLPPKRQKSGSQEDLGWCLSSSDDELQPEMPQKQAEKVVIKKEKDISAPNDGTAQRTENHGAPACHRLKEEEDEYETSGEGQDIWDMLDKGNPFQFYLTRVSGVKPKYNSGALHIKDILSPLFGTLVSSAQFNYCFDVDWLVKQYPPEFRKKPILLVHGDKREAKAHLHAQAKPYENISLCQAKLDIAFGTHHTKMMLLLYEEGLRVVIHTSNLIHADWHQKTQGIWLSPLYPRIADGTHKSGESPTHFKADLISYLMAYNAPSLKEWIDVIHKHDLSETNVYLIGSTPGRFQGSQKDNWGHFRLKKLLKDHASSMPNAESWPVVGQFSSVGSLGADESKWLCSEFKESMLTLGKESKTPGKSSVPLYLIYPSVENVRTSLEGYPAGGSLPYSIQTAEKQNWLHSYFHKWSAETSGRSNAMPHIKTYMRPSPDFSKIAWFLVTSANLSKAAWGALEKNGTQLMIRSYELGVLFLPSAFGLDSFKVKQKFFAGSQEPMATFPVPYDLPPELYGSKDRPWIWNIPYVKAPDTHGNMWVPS
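Steps: enzyme plus compound, 15 min RT; add biotin/phosphotyrosine-FITC oligonucleotide (15 nM final), react 5 min; add donor/acceptor beads (10 ug/ml final), 10 min; read AlphaScreen. Tdp1 at 1 nM final.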
* = called active by the depositor; u = inconclusive; x = no result shown; [ ] = remark or other dose. Unless noted, calls come from the whole dose curve; as a rule, active = well fitted curve in the direction sought with a large enough effect; inconclusive = small, poorly fitted or top-dose-only effect, or another doubt; inactive = no such curve, though single readings can be large; an effect the other way counts as inactive or inconclusive.

SMILES	IL1B secr inh	TGFb SMAD3 inh	TDP1 cell noCPT	TDP1 cell CPT	HepG2 tox	TDP1 block
COc1ccc(-c2ccc(CN3C(C)C(=O)N(Cc4cn(CC5CCCCC5)nn4)CCS3(=O)=O)cc2)cc1 (centres undefined)	5	-4%	10µM*	15µM*	-16%	x
O=C(NCc1ccc(Cl)cc1)C1CCN(S(=O)(=O)c2ccc(N3CCCC3=O)cc2)CC1	-9	-10%	u	10µM*	-7%	-10%
CCCCOc1ccc(CSc2nnc(C)n2N)cc1[N+](=O)[O-]	2	9%	-3%	-8%	-38%	8%
Oc1ccc(Br)cc1-c1n[nH]c(=S)n1Cc1ccccc1	-6	0%	-29%	-11%	-10%	x
CCOc1ccccc1N(CC(=O)NCCSc1ccccn1)S(=O)(=O)c1ccccc1	8	14%	u	u	9%	-1%
Cc1nc(S(=O)(=O)N2CCN(c3ccc(Cl)cc3)CC2)cn1C	x	7%	-12%	-23%	-10%	3%
CC(C)c1cccc(C(C)C)c1NC1=NS(=O)(=O)c2ccccc21	x	38%	-21%	-14%	7%	0%
COCCCNC(=O)c1oc2c(c1C)-c1nn(Cc3ccccc3Cl)cc1CC2	x	-17%	18µM*	u	-21%	1%
Cc1cccc(C)c1O	x	x	x	x	x	14%
CN1CCN(C(=O)/C=C/c2cn(-c3ccccc3)nc2-c2ccc3c(c2)OCCO3)CC1	-62*	-18%	-21%	-2%	-13%	3%
COc1ccc(S(=O)(=O)NCc2ccncc2)cc1NC(=O)c1ccc(Cl)cc1	-67*	-17%	15µM*	16µM*	-11%	0%
CCOc1ccc(C2CC(c3c(O)n(C4CCCCC4)c(=O)[nH]c3=O)=Nc3ccccc3S2)cc1 (centres undefined)	x	-1%	1%	-3%	2%	3%
CCCOc1ccc(-c2nc(N3CCCCC3)c3ccccc3n2)cc1	x	31%	-19%	-5%	1%	3%[12.3 µM]
O=C(CSc1cn(CC(=O)N2CCCCC2)c2ccccc12)NCc1ccccc1	x	0%	u	u	-21%	3%
CCN(CC)S(=O)(=O)c1ccc(N2CCOCC2)c(NC(=O)c2c3c(nc4ccccc24)CCC3)c1	6	0%	15µM*	15µM*	-16%	-9%
CC(C)Oc1cc(NC(=O)CSCC(=O)Nc2cccc(C(F)(F)F)c2)c(Cl)cc1Cl	-8	11µM*	-22%	-27%	-87%	3%
Cc1c(Cl)cc(-n2cnnn2)cc1[N+](=O)[O-]	35	1%	-29%	-29%	-1%	3%
COc1ccc(CN2CCNC(=O)C2CC(=O)NCC(C)(C)N2CCOCC2)cc1C (centres undefined)	-2	18%	2%	5%	0%	1%
COc1ccc(CNC(=O)C(c2ccc(C)o2)N(C(=O)c2snc(C(N)=O)c2N)c2ccccc2OC)cc1 (centres undefined)	-6	6%	-21%	u	1%	0%
CC[C@H](C)[C@@H]1NC(=O)[C@H]([C@@H](C)CC)NC(=O)[C@@H](CC(C)C)NC(=O)[C@H](Cc2ccccc2)NC(=O)[C@H](Cc2ccccc2)NC(=O)[C@@H]2CCCN2C(=O)[C@@H]2CCCN2C(=O)[C@H](C(C)C)NC(=O)[C@H](CC(C)C)NC1=O	-15	-8%	8.2µM*	6.5µM*	-3%	1%
COc1ccc(CC(=O)OC(C)C(=O)c2ccc(C)cc2)cc1 (centres undefined)	-3	61%	-1%	-10%	11%	79µM*
Cc1ccc(S(=O)(=O)CNC(=S)c2ccc3ccccc3c2)cc1	u	-25%	18µM*	u	-20%	9%
O=C(O)CC(Cc1ccc(Br)cc1)C(=O)Nc1ccccc1 (centres undefined)	17	6%	-14%	18%	4%	x
COc1cccc(NC(=O)C2(C)CCN2Cc2ccc(-c3ccccc3)o2)c1 (centres undefined)	-8	u	u	u	-5%	x
CN(C)CCNc1ccc2nnn3c4ccc(O)cc4c(=O)c1c23	-53*	u	0.18µM*	0.18µM*	-14%	x
SMILES	IL1B secr inh	TGFb SMAD3 inh	TDP1 cell noCPT	TDP1 cell CPT	HepG2 tox	TDP1 block
Cc1ccc(CCNC(=O)CCCn2c(=O)c3ccccc3n(Cc3ccccc3C#N)c2=O)cc1	x	-24%	u	u	-18%	0%
Cc1ncc2c(c1CNC(=O)CN1CCCC1)CCN(C(=O)c1ccc(F)cc1F)C2	x	x	-16%	-6%[9.04 µM]	x	x
CCCNC(=O)Cn1nc(C)c2c(C)n(-c3ccccc3)nc2c1=O	x	-6%	-4%	-8%	-8%	1%
CCN(CC)CCC(c1ccc2c(c1)OCO2)c1c(OC)cc(OC)c2c(C)cc(=O)oc12 (centres undefined)	x	-8%	x	x	-14%	13%
O=C(NCCc1ccc(F)cc1)c1coc(=O)c(Br)c1	-91*	u	0.92µM*	0.13µM*	-46%	x
CC(=O)c1ccc(NC(=O)C2=CC(c3ccc(C)cc3)=NS(=O)(=O)N2C)cc1	x	u	4.1µM*	8.2µM*	-17%	17%
Cc1ccc(C(=O)Nc2cccc(-c3nc(CNC(=O)[C@@H]4C[C@@H](C)NC(=S)N4)c(C)o3)c2)s1	x	x	u	-13%	x	x
Cc1ccc(NC(=O)c2ccccc2)cc1C	-3	u	-11%	0%	-12%	-4%
CCN(CC)S(=O)(=O)c1ccc(N2CCCC2)c(NC(=O)Cc2ccccc2)c1	0	-15%	15µM*	u	-2%	8%
COc1ccccc1C(=O)NC(CCSC)C(=O)N1CCC(Cc2ccccc2)CC1 (centres undefined)	-60*	u	18µM*	15µM*	-7%	6%[0.505 µM]
CC1(C(=O)NS(=O)(=O)c2ccc(F)cc2F)CCN1C(=O)Cc1cc(F)ccc1F (centres undefined)	11	-19%	-21%	-11%	-5%	x
CCCC[C@@H]1CNC(=S)N1CCC12CC3CC(CC(C3)C1)C2	5	30%	18µM*	u	3%	8%
Cc1nnc(N2CCN(c3ccccc3F)CC2)c2c1nnn2Cc1ccccc1	x	-1%	16µM*	u	0%	5%
CCCCc1c(-c2ccccc2OC)ncn1CCc1ccccc1	0	x	u	21µM*	x	x
O=C(Cn1c(-c2cscn2)nc2ccccc21)Nc1ccc2ccccc2c1	1	-8%	u	14µM*	-10%	6%
CCN(CC)S(=O)(=O)c1ccc(N2CCOCC2)c(NS(=O)(=O)c2cccs2)c1	12	4%	3%	0%	-4%	0%[56.1 µM]
Cc1ccc(N=C2NC(=O)/C(=C/c3cccn3C)S2)c(C)c1	-21	-8%	6.5µM*	u	-49%	9%

Screening results (PubChem BioAssay)
